Screening results as filed in PubChem BioAssay.
IkB sig inh: IkB pathway inhibition in ABC-DLBCL cells; ABC-DLBCL IkBa-CBG/CBR dual luciferase ratio, 4 h; response scale: scaled: untreated 0%, proteasome inhibitor 100%; Potency, µM (series often up to 57.1 µM), without a hit: at the highest dose IkBa stabilization activation; hit rate 0.04% among 110,000; active = well fitted curve in the direction sought with a large enough effect in the signal ratio, not every such curve was filed as active; inconclusive = small, poorly fitted or top-dose-only effect, or a change in a side signal; the % refers to the signal ratio;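 also: potency is read from the fitted curve at half-maximal effect; the direction sought is a rising ratio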
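Luminescence ratio of IκBα-fused green versus native red beetle luciferase in OCI-Ly3 cells, 4 h post-doxycycline with compound; red signal alone, scaled from basal (0%) to zero light (-100%), flagged nonspecific or cytotoxic effects.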
p53ts 39C tox: cytotoxicity in p53ts cells at nonpermissive temperature. H1299-p53A138V viability at 39C, ATP luminescence, 24 h. Potency, µM (top dose mostly 46.1 µM), for inactives: at the top dose activity change, negative = cell killing, actives largely listed as cytotoxic. hit rate 1.5% among 130,000. AID 902; also: potency is read from the fitted curve at half-maximal effect; % is scaled to controls: 0 for no effect and ±100 for the full control effect; nearly all actives have a fitted effect of over 55% in size
Luciferase inh: firefly luciferase inhibition; P08659; purified firefly luciferase, luminescence, 8 min; Potency, µM (doses to about 57.1 µM), for the others: at the highest dose activity change, negative = inhibition, hits mostly inhibitors; hit rate 2.2% among 72,000; also: potency is read from the fitted curve at half-maximal effect; % is scaled to controls: 0 for no effect and ±100 for the full control effect; nearly all actives have a fitted effect of over 40% in size
Target sequence (P08659 whole entry, looked up): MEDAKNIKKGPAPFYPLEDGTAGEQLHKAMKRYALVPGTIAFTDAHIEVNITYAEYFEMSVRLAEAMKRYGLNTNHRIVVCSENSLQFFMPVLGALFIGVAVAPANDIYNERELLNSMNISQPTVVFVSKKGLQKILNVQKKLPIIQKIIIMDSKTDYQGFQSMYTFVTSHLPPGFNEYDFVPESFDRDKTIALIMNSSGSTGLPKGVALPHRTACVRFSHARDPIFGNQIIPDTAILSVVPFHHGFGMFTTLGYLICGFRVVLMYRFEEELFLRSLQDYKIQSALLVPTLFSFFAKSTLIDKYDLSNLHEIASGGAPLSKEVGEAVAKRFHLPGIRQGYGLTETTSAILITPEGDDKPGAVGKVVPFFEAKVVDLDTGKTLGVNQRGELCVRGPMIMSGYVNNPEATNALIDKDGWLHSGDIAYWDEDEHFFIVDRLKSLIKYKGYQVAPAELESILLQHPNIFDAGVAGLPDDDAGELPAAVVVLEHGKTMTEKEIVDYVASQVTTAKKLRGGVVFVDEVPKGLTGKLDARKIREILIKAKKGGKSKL
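qHTS concentration-response profiling: light output of P. pyralis luciferase with luciferin and 10 uM ATP, imidazole buffer pH 7.2. Read by luminescence after 8-min room-temperature incubation.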
Hsp90 Hop PPI: changes Hsp90-Hop TPR2A binding signal, up or down; AlphaScreen TPR2A-His6 binding biotin-Hsp90 C-terminal peptide; Potency, µM (highest dose often 57 µM), for inactives: top-dose activity change, negative = inhibition; AID 595; hit rate 0.44% among 71,000; active = well fitted curve in either direction with a large enough effect; inconclusive = small, poorly fitted or top-dose-only effect, or another doubt; also: potency is read from the fitted curve at half-maximal effect; % is scaled to controls: 0 for no effect and ±100 for the full control effect
p53ts 32C kill: cytotoxicity in p53ts cells at permissive temperature; Potency, µM (doses to about 46.1 µM), for the others: at the top dose activity change, negative = cytotoxicity, actives largely listed as cytotoxic; hit rate 0.93% among 130,000; H1299-p53A138V at 32C, ATP luminescence viability, 24 h;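 also: potency is read from the fitted curve at half-maximal effect; 0% = DMSO and -100% = full killing by reference compound; nearly all actives have a fitted effect of over 55% in size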
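Cells: H1299 p53ts (A138V), 600/well, pre-incubated 16–30 h at 37C. Cpd up to 46 uM, 24 h, 32C. Readout: ATPlite luminescence, 20 min RT. Normalization: DMSO vs tamoxifen 100 uM. AC50 by Hill equation.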
IMPase cell inh: IMPase inhibition in cells; P97697; 120,000 tested, under 10 active; inhibition (IP1 accumulation), % at 46.1 µM; CHO-M1 cells, IP1 accumulation, HTRF TR-FRET ratio; active = well fitted curve in the direction sought with a large enough effect in the signal ratio, not every such curve was filed as active; inconclusive = small, poorly fitted or top-dose-only effect, or a change in a side signal; inactive = no such curve, though single readings can be large or run the other way; the % refers to the signal ratio;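 also: cells stimulated with carbachol in lithium chloride buffer; plate controls were DMSO basal wells for no effect and reference inhibitor wells for full effect; higher means more IMPase inhibition seen as more IP1 and lower FRET ratio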
Target sequence (P97697 whole entry, looked up): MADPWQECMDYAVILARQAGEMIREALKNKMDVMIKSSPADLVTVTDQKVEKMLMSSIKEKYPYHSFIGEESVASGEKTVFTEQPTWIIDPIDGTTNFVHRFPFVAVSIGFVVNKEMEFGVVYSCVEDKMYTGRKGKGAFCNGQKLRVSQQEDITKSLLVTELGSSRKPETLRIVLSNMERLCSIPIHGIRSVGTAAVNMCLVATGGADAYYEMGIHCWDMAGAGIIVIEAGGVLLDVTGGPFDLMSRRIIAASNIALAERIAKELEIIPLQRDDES
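Elevated IP1 in lysates lowers TR-FRET signal (665/620 ratio and 620 channel reported). Cells were CHO-M1, given carbachol (50 uM as added) plus 50mM LiCl, pH 7.4, 30 min, 37C; compounds titrated up to 46 uM; AC50 by Hill equation.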
* hit, by the source's call; ? = inconclusive; . = no result shown; ! = not confirmed by another sample; [ ] = dose if it differs, or a comment. Only a selection was taken, and hits are over-represented in it overall. Unless noted, calls follow the shape of the dose curve; as a rule, active = well fitted curve in the direction sought with a large enough effect; inconclusive = small, poorly fitted or top-dose-only effect, or another doubt; inactive = no such curve, though single readings can be large; an effect the other way counts as inactive or inconclusive.

SMILES	IkB sig inh	p53ts 39C tox	Luciferase inh	Hsp90 Hop PPI	p53ts 32C kill	IMPase cell inh
COc1ccc(CCNCc2c(C(=O)O)c(C)n(Cc3c(F)cccc3Cl)c2C)cc1OC	0.2%	-16.8%	.	.	6.0%	.
Cc1ccc(NC(=O)CSc2[nH]c(=O)ncc2C)cc1	-2.0%	10µM*	.	.	0.1µM*	.
Cc1cnc(CNc2ncnc3ccc(-c4ccccc4C(F)(F)F)cc23)cn1	10.8%[11.4 µM]	-9.8%	0.4%[2.29 µM]	-7.2%	10.6%	.
CC(C(=O)O)c1ccc(N2Cc3ccccc3C2=O)cc1 (stereo not given)	.	10µM*	.	.	10µM*	.
CCC(=O)N[C@@H]1CCc2cccc(OC)c2C1	0.6%	-6.9%	25.1µM*	2.4%	-0.9%	1.7
Cc1cc(C)c(CSc2nnc(C)n3c2cc2occc23)c(C)c1	-1.2%	20µM*	.	.	-19.8%	.
Cc1cccc(N2CCN(C(=O)C3CCN(S(=O)(=O)c4cccs4)CC3)CC2)c1C	?	-12.6%	.	.	12.2%	.
Cc1cccc(Nc2nc(N)nc(CSc3nccn3C)n2)c1	.	.	.	.	.	2.8
Cc1ccc(C(=O)Cn2c3c(sc2=N)CCCC3)cc1	-0.3%	1.58µM*	3.1%	-0.4%	2µM*	6.6
CCCC=O	5.6%	14.1%	.	0.4%	-0.2%[1.84 µM]	.
Cc1ccccc1CCNC(=O)c1ccc2c(c1)nc1n2CCOC1	-0.7%	6.31µM*	.	.	7.94µM*	.
Cc1cccc2c1-c1sc(C(=O)N3CCN(c4cccc(Cl)c4)CC3)cc1CO2	?	-16.0%	.	.	8.9%	.
CC(C)(C)c1ccc(-c2nnc3sc(-c4ccccn4)nn23)cc1	?	-8.6%	-23.5%	2µM*	-12.2%	-0.9
COc1ccc(C(=O)N=c2nc3ccccn3s2)cc1	?	0.316µM*	0.501µM*	-1.8%	0.794µM*	1.2
Cc1ccc(CCNC(=O)CCN2N=C(c3ccc(C)cc3)CCC2=O)cc1	-1.8%	-5.7%	.	.	16.5%	.
CCOC(=O)c1ccc(OCC(=O)c2ccc(O)cc2O)cc1	0.3%	12.6µM*	-23.5%	-0.7%	12.6µM*	-2.8
COc1ccc(CCNC(=O)C(=O)NCC(c2ccco2)S(=O)(=O)c2ccccc2)cc1OC (stereo not given)	-2.2%	-10.4%	.	.	-1.1%	.
O=C(Nc1ccc2c(c1)CCC2)c1cc2ccccc2o1	.	.	.	.	.	2.6
Cc1ccc(C)c(-c2nc3cc(N)ccc3o2)c1	1.6%	-23.0%	-8.3%	12.3%	-5.7%	-12.8
CCc1ccc(C2CC(=O)c3c([nH]c(C(=O)OCCOc4ccccc4)c3C)C2)cc1 (stereo not given)	-0.8%	12.6µM*	.	.	?	-3.7
CCOC(=O)c1c(C)[nH]c(CCC(=O)Nc2c(C)cccc2CC)c1C	-1.3%	-17.1%	.	.	9.3%	.
CCC(=O)C1=C(c2ccc(F)cc2)N(C(=O)CC)n2cnnc2S1	?	66.3%	.	.	8.6%	.
CCS(=O)(=O)c1oc(-c2ccc(F)cc2)nc1S(=O)(=O)c1ccc(Br)cc1	?	1.58µM*	.	.	7.08µM*	.
Cc1ncsc1C(=O)Nc1nc2c(s1)CCCC2	?	?	20µM*	-3.7%	?	4.5
Cc1cccc(OC(=O)c2cc(-c3ccc4c(c3)OCCO4)on2)c1	?	20µM*	.	.	20µM*	.
SMILES	IkB sig inh	p53ts 39C tox	Luciferase inh	Hsp90 Hop PPI	p53ts 32C kill	IMPase cell inh
COc1ccc(CNC(=O)CSCc2ccc(C)cc2)c(OC)c1	-0.1%	-6.4%	.	.	2.5%	.
Cc1ccc2nc(-c3ccc(N)cc3)sc2c1S(=O)(=O)O	1.9%	15.8µM*	.	-2.0%	-8.4%[1.84 µM]	.
O=C(Nc1ccccc1F)c1nc(S(=O)(=O)Cc2ccccc2F)ncc1Cl	?	3.98µM*	.	.	?	.
CCCCNC(=O)CSc1nc2n[nH]c(C)c2c(=N)n1-c1ccccc1CC	?	36.9%	.	.	11.8%	.
O=C(Oc1c(CN2CCOCC2)cc(Cl)c2cccnc12)c1ccc(F)cc1	17.4%	?	1.1%	12.6µM*	-19.1%	11.6
COc1ccc2nc(NC(=O)c3nc(S(=O)(=O)Cc4ccccc4)ncc3Cl)sc2c1	?	5.01µM*	.	.	12.6µM*	.
CC(=O)c1cccc(NC(=O)c2sc3nc4c(cc3c2N)CCCC4)c1	?	12.6µM*	.	.	?	-6.6
CN(Cc1ccccc1)C(=O)c1cc(-c2cccc(Cl)c2)on1	?	1.6%	.	.	4.6%	.
CCc1ccc(OCC(=O)NCC(c2ccc(OC)cc2)N2CCOCC2)cc1 (stereo not given)	0.4%	3.6%	.	.	4.4%	.
COc1ccc(NC(=O)CSc2nc(-c3ccccc3)nc3cc(=O)[nH]n23)cc1	?	9.4%	.	.	-3.1%	.
CCCCN1C(=O)/C(=C2\SC(N3CCCCC3)=NC2=O)c2ccccc21	?	15.8µM*	7.94µM*	?	12.6µM*	15.2
Cn1c(=O)[nH]c(=O)c2c1nc(CN1CCN(c3cccc(Cl)c3)CC1)n2CCCc1ccccc1	7.0%	3.98µM*	-1.0%	-4.4%	5.01µM*	2.9
N=c1cc(C2(O)CCCCC2)n2c(nc3ccccc32)s1	0.3%	1.26µM*	1µM*	-7.4%	1µM*	0.4
COc1ccc2nc(NC(=O)c3nc(S(=O)(=O)Cc4ccccc4F)ncc3Cl)sc2c1	-0.5%	3.98µM*	.	.	?	.
NC(N)=NC(=O)c1nc(Cl)c(N)nc1N	-1.5%	7.2%	0.7%[25.5 µM]	-12.5%	-7.4%	-1.0
Cc1ccc(CNC(=O)C2CCCN(S(=O)(=O)c3ccc4c(c3)oc(=O)n4C)C2)cc1 (stereo not given)	0.0%	?	.	.	-7.8%	.
CCC(=O)Nc1cccc(NC(=O)c2cc3ccccc3o2)c1	?	12.6µM*	3.98µM*	-1.9%	10µM*	1.9
Cc1nc2c(ccc3nc(NC(=O)c4ccc5c(c4)OCCO5)sc32)s1	?	3.16µM*	0.794µM*	-14.0%	3.98µM*	8.5
CCCOc1ccc(N2C(=O)CC(SCCN)C2=O)cc1 (stereo not given)	-0.2%	10µM*	?	-14.7%	12.6µM*	6.7
CC(C)(C)c1ccc(-c2nc(C#N)c(NCc3ccncc3)o2)cc1	?	-8.2%	20µM*	-23.6%	-4.6%	8.1
CC1(C)C(=O)N(CC(=O)Nc2ccc(OC(F)(F)F)cc2)c2ccccc21	1.9%	-23.1%	.	.	6.3%	.
O=C(Nc1cnc2ccccc2c1)N1CCCCC1	11.9%	?	10µM*	-3.8%	?	-1.6
O=C(Oc1ccccc1Cl)c1cc(-c2ccc3c(c2)OCCO3)on1	0.8%	?	.	.	?	.
CC(C)C(NC(=O)C1CCCCC1)C(=O)Nc1ccncc1 (stereo not given)	-1.7%	2.3%	0.7%	4.6%	7.8%	4.7
